This is part of a sample that, as a whole, favours compounds with a hit. Of some 79,000 tested, about 15% had one in any assay. Unmarked numbers belong to inactive results. The source made the active and inactive calls. No stated cut-off is given here; in the data, active means growth inhibition above about 70%; inactive means the rest.

Growth inhibition data for 8 compounds are collected here from PubChem BioAssay (NCI).

This assay can be described thus: NCI Yeast Anticancer Drug Screen. Data for the CLN2oe strain (AID 163).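 Further: 0% = growth of vehicle-only control cultures.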 Particulars: S. cerevisiae CLN2oe strain, stronger effect = higher value. The procedure:
Growth inhibition of yeast strains with defined genetic alterations is measured as a screen for potential anti-cancer activity. Selected strains with alterations in DNA damage repair or cell cycle control were exposed to compounds and growth inhibition was measured relative to vehicle treated controls. The strain used in this assay is CLN2oe

Consider `Cc1c2cc[n+](CCO)cc2c(C)c2c1[nH]c1ccc(O)cc12`, for which the growth inhibition by setting is: (at 1.2 µM) -11%; (at 3.7 µM) -32%; (at 11.0 µM) -17%; (at 33.0 µM) -9%; (at 100.0 µM) 3%.
Consider `COc1ccccc1NC(=O)c1ccc(Cl)cc1`, for which the growth inhibition by setting is: (at 1.2 µM) -2%; (at 3.7 µM) 0%; (at 11.0 µM) -6%; (at 33.0 µM) -7%; (at 100.0 µM) -4%.
Turning to `O=C(O)C1CCCCC1c1c2ccc(=O)cc-2oc2cc(O)ccc12` (stereo not given), the growth inhibition (at 1.2 µM) was 13%; the growth inhibition (at 3.7 µM) is 14%; the growth inhibition (at 11.0 µM) is 12%; the growth inhibition (at 33.0 µM) was 37%; the growth inhibition (at 100.0 µM) is 94% (active).
Turning to `O=C(O)c1ccc2cc(Cl)c3ccccc3c2c1`, the growth inhibition by setting is: (at 1.2 µM) -10%; (at 3.7 µM) -13%; (at 11.0 µM) 23%; (at 33.0 µM) 41%; (at 100.0 µM) 57%.
The like results for `Nc1cc2ccccc2cc1N` were, in that order, 10%, 4%, 4%, 23% and 45%.
As for `Cc1cc(Cl)ccc1NC(=O)/C(Cl)=C(/Cl)C(=O)O`, the growth inhibition is, setting by setting: (at 1.2 µM) -1%; (at 3.7 µM) 3%; (at 11.0 µM) 1%; (at 33.0 µM) 11%; (at 100.0 µM) 99% (active).
Take `O=C(Cc1ccccc1)NNc1nc(NNC(=O)c2ccncc2)nc(Nc2ccc(Cl)cc2)n1`: the growth inhibition was -14% (at 1.2 µM); -9% (at 3.7 µM); -13% (at 11.0 µM); -20% (at 33.0 µM); -24% (at 100.0 µM).
As to `O=C1C(=O)N(c2ccccc2)[C@@]2(c3ccccc3)C(=Nc3ccccc3)OC(c3ccccc3)=C12`, the growth inhibition runs as follows: (at 1.2 µM) 2%; (at 3.7 µM) 0%; (at 11.0 µM) 1%; (at 33.0 µM) 9%; (at 100.0 µM) 47%.
